# High-throughput results from PubChem BioAssay.
# Shown are actives, neighbours in structure and some others; about 3.4% of the full set was active somewhere.
# KLK7 zymogen act: proKLK7 zymogen activators, primary screen, biochemical, fluorescence intensity; 370,000 tested, 0.9% active; purified proKLK7, EDANS-DABCYL substrate fluorescence; 100% is mature enzyme control, 0% vehicle; activation, % at 7 µM; Kallikrein-7 (Homo sapiens), P49862;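 active = activation above the mean of all tested compounds plus 3 SD, computed per campaign excluding outliers beyond control limits, cut at about 13% in these data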
# PLC-beta3 inh: human PLC-beta3 inhibitors, primary screen, biochemical, fluorescence. 370,000 tested, 0.18% active. inhibition, % at 12.2 µM. Purified PLC-beta3, fluorogenic substrate. 1-phosphatidylinositol 4,5-bisphosphate phosphodiesterase beta-3 (Homo sapiens), Q01970. AID 720704, 2013; in the data active = inhibition above about 11%;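 also: 0% = median of compound wells on plate and 100% = full blocker control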
# ADAM10 inh: human ADAM10 inhibitors, primary screen, biochemical, QFRET, HTS | Disintegrin and metalloproteinase domain-containing protein 10 (Homo sapiens), O14672 | inhibition, % at 7 µM | 370,000 tested, 0.62% active | AID 720582, 2013 | recombinant ADAM10, EDANS/DABCYL FRET peptide cleavage, 3 h;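 active = inhibition above a per-campaign cutoff equal to the mean of compounds falling between control-based bounds plus 3 SD, cut at about 20% in these data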;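 also: 0% = DMSO wells while the 100% control is not disclosed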
# PLC-gamma1 inh: PLC-gamma1 enzyme inhibitors, primary screen, biochemical, fluorescence, purified enzyme | 1-phosphatidylinositol 4,5-bisphosphate phosphodiesterase gamma-1 (Homo sapiens), P19174 | fluorogenic substrate | inhibition, % at 12.2 µM | 370,000 tested, 0.84% active | AID 720700, 2013
# Target sequence (P19174 whole entry, looked up): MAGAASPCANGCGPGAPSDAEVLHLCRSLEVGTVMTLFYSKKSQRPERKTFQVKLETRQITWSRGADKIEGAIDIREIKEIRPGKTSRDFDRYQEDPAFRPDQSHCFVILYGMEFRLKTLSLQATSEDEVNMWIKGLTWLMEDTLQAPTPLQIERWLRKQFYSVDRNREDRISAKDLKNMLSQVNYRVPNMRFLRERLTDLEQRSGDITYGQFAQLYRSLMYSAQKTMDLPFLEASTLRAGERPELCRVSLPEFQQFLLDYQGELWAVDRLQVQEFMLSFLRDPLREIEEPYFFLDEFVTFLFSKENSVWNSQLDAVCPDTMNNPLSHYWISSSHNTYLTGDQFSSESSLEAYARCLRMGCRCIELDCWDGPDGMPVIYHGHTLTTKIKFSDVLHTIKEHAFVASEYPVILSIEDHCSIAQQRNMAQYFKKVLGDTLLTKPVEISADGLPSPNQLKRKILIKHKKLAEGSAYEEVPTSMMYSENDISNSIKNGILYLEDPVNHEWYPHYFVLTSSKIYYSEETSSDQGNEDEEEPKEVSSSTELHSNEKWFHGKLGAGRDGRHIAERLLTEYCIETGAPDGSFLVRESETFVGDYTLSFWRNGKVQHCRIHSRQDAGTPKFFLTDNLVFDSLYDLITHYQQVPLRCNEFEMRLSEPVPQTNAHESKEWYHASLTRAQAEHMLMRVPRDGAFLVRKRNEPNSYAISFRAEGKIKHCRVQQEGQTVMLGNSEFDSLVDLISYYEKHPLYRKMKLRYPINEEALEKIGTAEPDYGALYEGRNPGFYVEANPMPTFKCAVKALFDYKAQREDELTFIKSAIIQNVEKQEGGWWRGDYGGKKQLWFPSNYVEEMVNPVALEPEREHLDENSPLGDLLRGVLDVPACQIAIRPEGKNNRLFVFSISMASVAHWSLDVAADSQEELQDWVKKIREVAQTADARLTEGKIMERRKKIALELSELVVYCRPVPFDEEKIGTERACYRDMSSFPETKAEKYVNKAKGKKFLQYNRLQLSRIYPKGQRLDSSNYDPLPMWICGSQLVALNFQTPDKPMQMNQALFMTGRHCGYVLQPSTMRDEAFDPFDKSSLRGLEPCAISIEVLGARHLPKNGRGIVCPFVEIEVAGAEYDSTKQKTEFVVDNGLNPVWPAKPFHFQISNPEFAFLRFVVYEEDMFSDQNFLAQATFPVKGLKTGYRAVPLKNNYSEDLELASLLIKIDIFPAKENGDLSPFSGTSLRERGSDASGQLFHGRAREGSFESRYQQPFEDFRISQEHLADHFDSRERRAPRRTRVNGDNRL
# ADAM17 inh: ADAM17 inhibitors, primary screen, biochemical, QFRET | recombinant ADAM17, EDANS/DABCYL FRET peptide cleavage | inhibition, % at 6.95 µM | Disintegrin and metalloproteinase domain-containing protein 17 (Homo sapiens), P78536 | 370,000 tested, 0.83% active;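 active = inhibition above the mean of compounds lying between control limits plus 3 SD, set per campaign, cut at about 8.5% in these data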;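 also: 0% = DMSO-only wells as the low control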
# sPLA2-III inh: human group III sPLA2 inhibitors, primary screen, biochemical, QFRET, BODIPY PC-A2 liposome substrate. 370,000 tested, 0.56% active. QFRET BODIPY PC-A2 liposome hydrolysis, fluorescence. Group 3 secretory phospholipase A2 (Homo sapiens), Q9NZ20. inhibition, % at 12.2 µM;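 active = inhibition above mean plus 3 SD of compounds lying within the high and low control bounds, cut at about 19% in these data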;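 also: 0% = median of test compound wells and 100% = no enzyme DMSO wells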
# PLCg1 ctr: PLC-gamma1 enzyme inhibitors, counter-screen for PLC-beta3 inhibitor project, biochemical, fluorescence | inhibition, % at 12.3 µM | AID 743258, 2014 | 3,300 tested, 3.1% active | shares compounds with PLC-gamma1 inh | purified PLC-gamma1, fluorogenic substrate
# PLCb3 confirm: PLC-beta3 inhibitor confirmation, biochemical, fluorescence, purified enzyme | shares compounds with PLC-gamma1 inh | fluorogenic substrate fluorescence | inhibition, % at 12.3 µM | 3,300 tested, 1% active; in the data active = inhibition above about 11%
# * hit, by the source's call; . = no result given. Rule as the data show it, unless noted: active = inhibition above about 9.5%; inactive = the rest.
SMILES,KLK7 zymogen act,PLC-beta3 inh,ADAM10 inh,PLC-gamma1 inh,ADAM17 inh,sPLA2-III inh,PLCg1 ctr,PLCb3 confirm
COc1cc(CNC(=O)Nc2nc(C(N)CCc3ccccc3)cs2)cc(OC)c1OC (configuration not stated),0,-2,0,6,-1,6,.,.
CCN(CC)C(=O)CC[C@@H]1CC[C@]2(CCCN(Cc3ccccn3)C2)O1,0,2,-1,1,0,5,.,.
CCOc1ccc(-c2cc(N)n(S(=O)(=O)c3ccc(OC)c(OC)c3)n2)cc1,0,11*,6,4,9,-17,0,-7
CCc1cccc2c1NC1(CCCC1)CC2C (configuration not stated),0,4,8,10*,-1,6,4,-4
O=C(CN1CCCCCC1)N/N=C/c1cccs1,0,10,2,16*,7,7,-9,-6
Cc1ccc(C)c(NC(=O)c2ccc(CS(=O)(=O)Cc3ccccc3C)o2)c1,0,-1,-1,2,6,-13,.,.
C[C@@H](CCCCC1(C)OCCO1)CCC(=O)N(c1ccccc1)c1ccccc1,1,-3,-6,-3,0,-2,.,.
Cc1cccc(N=Nc2c(N)n[nH]c2-c2ccc(Cl)cc2)c1,0,10,10,11*,7,-24,8,5
Cc1ccc(CNC(=O)CN(c2cccc([N+](=O)[O-])c2)S(C)(=O)=O)cc1,0,3,11,11*,5,-10,-2,-3
OC(COC1CCCCC1)CN1CCN(c2ccccc2)CC1 (configuration not stated),0,6,9,13*,3,5,-7,-3
O=C(Cc1cccs1)Nc1nc(-c2ccc(F)c(F)c2)cs1,1,-3,11,0,2,-21,.,.
CC(=O)NC1c2ccccc2C(=O)N1Cc1ccccc1 (configuration not stated),0,4,7,11*,3,14,-4,-2
CN(C)S(=O)(=O)c1cccc(C(=O)N2CCN(Cc3ccccc3)CC2)c1,0,-5,-2,0,-2,0,.,.
COC(=O)C12C=C3CC(c4ccc(C(F)(F)F)cc4)=C3C(=O)N1Cc1[nH]c3ccccc3c1C2 (configuration not stated),-1,-71,-49,-42,-12,-18,.,.
CCOc1ccccc1NC(=S)N(CCCN1CCOCC1)Cc1cn(C)c2ccccc12,0,-4,-12,14*,7,19,-2,2
O=C1c2[nH]nc(-c3ccccc3O)c2C(c2ccc(F)cc2)N1Cc1ccco1 (configuration not stated),0,-6,10,-8,7,-22,.,.
CCOC(=O)c1sc(NC(=O)CCCCl)nc1C,-1,5,-3,9.8*,0,-2,-1,-2
CCCCc1c(-c2ccccc2OC)ncn1C(C)c1ccc(Cl)cc1 (configuration not stated),0,-3,-2,-2,-3,-14,.,.
C[C@@H]1CCC(=O)N(CC[C@H](Oc2ccccc2)c2ccccc2)CC1,0,4,9,13*,8,-9,2,2
CCOCCCNC(=S)N(Cc1ccccc1)Cc1nc2ccccc2c(=O)[nH]1,2,-40,-324,-30,-76,-12,.,.
CCOC(=O)c1cnn(CCOC(=O)c2cccc(F)c2)c1NC(=O)c1cccc(F)c1,1,7,3,12*,0,-2,-6,-3
COC(=O)c1ccc(CNC(=O)CCc2c[nH]c3ccccc23)cc1,0,-5,-7,-1,-6,-34,.,.
